{"source": "the supplement of paper PMC4237247", "data": [{"test_system": "HeLa", "assay": "percent cells in G2/M phase; higher = more G2/M arrest", "details": "10 µM; 20 h; hit class: G1-phase inhibitor", "description": "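HTS of 79,827 drug-like compounds at 10 uM. HeLa cells in 384-well plates were treated for 20 h, fixed, stained with Vybrant DyeCycle Green and scanned on an Acumen eX3 cytometer to give per-well cell cycle profiles (% cells in each phase). The plate Z' was 0.51. Only hits are listed: G1 hits >4 SD and S hits >5 SD from the mean.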", "units": {"percent cells in G2/M phase": "%"}, "values": [{"smiles": "C/C=C(/C)C(=O)O[C@H]1C(C)=C2[C@H]([C@@H]1OC(=O)CCCCCCC)[C@@](C)(OC(C)=O)C[C@H](OC(=O)CCC)[C@@]1(O)[C@H]2OC(=O)[C@@]1(C)O", "percent cells in G2/M phase": 9.52}, {"smiles": "C[C@@H]1C[C@@H]([C@H](O)CC2CC(=O)NC(=O)C2)C(=O)[C@@H](C)C1", "note": "[Cycloheximide]", "percent cells in G2/M phase": 11.8}, {"smiles": "CNc1ccc2oc(C[C@H]3O[C@@]4(CC[C@H]3C)O[C@H]([C@H](C)C(=O)c3ccc[nH]3)[C@H](C)C[C@H]4C)nc2c1C(=O)O", "percent cells in G2/M phase": 5.98}, {"smiles": "C[C@@H]1O[C@@H](O[C@H]2C[C@@H](O)[C@]3(CO)[C@H]4[C@H](O)C[C@]5(C)[C@@H](C6=CC(=O)OC6)CC[C@]5(O)[C@@H]4CC[C@]3(O)C2)[C@H](O)[C@H](O)[C@H]1O", "percent cells in G2/M phase": 12.2}, {"smiles": "C/C(=C\\c1ccc(Cl)cc1)[N+](=O)[O-]", "percent cells in G2/M phase": 2.17}, {"smiles": "CC(C)(C)c1cc(C=C(C#N)C#N)cc(C(C)(C)C)c1O", "percent cells in G2/M phase": 12.3}, {"smiles": "CNC1CC2OC(C)(C1OC)n1c3ccccc3c3c4c(c5c6ccccc6n2c5c31)C(=O)NC4", "note": "(centres undefined)", "percent cells in G2/M phase": 3.24}, {"smiles": "O=[N+]([O-])c1ccc(NCCO)c2ncccc12", "percent cells in G2/M phase": 23.7}, {"smiles": "C[C@@]12C(=O)OC(=O)[C@]1(C)[C@H]1CC[C@@H]2O1", "percent cells in G2/M phase": 12}]}]}
